BAP1 inh – human BAP1 deubiquitinase inhibition. Q92560. recombinant BAP1, Ub-AMC hydrolysis fluorescence kinetic; stronger effect = lower value. calls only at 20 µM. 0.48% of 72,000 active. AID 436;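 active = activity remaining at or below 50% of control, provided the compound also passes the data quality filters; inactive = the rest, including low values that fail the filters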
DAT uptake mod – changed human dopamine transporter uptake under cocaine IC80 | Q01959 | LLC-PK1 hDAT cells, [14C]-dopamine uptake with cocaine IC80; actives deviate in either direction | AID 449768 | 1.3% of 110,000 active | B-score at 10 µM;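 active = Z score or B-score, a plate-position-corrected score, falls beyond the plate's 99.7% confidence bounds, in either direction; inactive = both scores lie inside the 99.7% bounds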
Target sequence (Q01959 whole entry, looked up): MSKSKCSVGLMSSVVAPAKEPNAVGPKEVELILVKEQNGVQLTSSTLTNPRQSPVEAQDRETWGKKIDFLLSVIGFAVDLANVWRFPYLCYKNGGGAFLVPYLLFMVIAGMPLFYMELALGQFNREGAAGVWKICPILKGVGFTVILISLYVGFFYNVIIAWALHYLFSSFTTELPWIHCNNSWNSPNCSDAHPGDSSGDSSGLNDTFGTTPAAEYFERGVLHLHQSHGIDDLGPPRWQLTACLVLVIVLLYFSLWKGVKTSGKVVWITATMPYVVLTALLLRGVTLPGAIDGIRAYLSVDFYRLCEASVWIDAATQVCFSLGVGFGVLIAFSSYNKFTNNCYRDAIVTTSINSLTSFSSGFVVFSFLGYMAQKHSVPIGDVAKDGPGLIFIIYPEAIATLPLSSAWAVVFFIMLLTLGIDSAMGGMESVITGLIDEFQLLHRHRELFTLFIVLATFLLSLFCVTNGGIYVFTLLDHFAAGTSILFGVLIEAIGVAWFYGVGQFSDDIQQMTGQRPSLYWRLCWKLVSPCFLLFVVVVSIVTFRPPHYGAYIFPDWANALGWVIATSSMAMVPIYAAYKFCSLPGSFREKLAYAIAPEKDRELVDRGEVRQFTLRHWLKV
D1 mod – allosterically modulates the human D1 dopamine receptor; HEK293 D1, CRE-luciferase, dopamine EC30 potentiation; actives deviate in either direction; P21728; 5.9% of 58,000 active; B-score at 10 µM; AID 641;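 active = luminescence count or its row- and column-corrected plate score outside the 99.7% band of the plate's sample wells, on either side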
D1 PAM confirm – D1 receptor (human) allosteric modulation, confirmed; shares compounds with D1 mod; HEK293 D1 CRE-luciferase, dopamine EC30 potentiation; stronger effect = higher value; luminescence at 10 µM; 88% of 2,200 active; AID 642;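 active = luminescence in either of two replicates above the same-plate mean plus 3 SD of the low-dose dopamine control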
D1 ag no DA – D1 (human) signaling in absence of dopamine; shares compounds with D1 mod; HEK293 D1 CRE-luciferase, luminescence, no dopamine; stronger effect = higher value; luminescence at 10 µM; 0.8% of 1,900 active; AID 646; in the data active = luminescence above about 3900
Isoprot counter – isoproterenol response counter-screen activity for D1 modulators; shares compounds with D1 mod; HEK293 D1 CRE-luciferase, isoproterenol EC30 counter-screen; stronger effect = higher value; luminescence at 10 µM; 63% of 2,200 active; AID 647;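 active = luminescence in either replicate above plate mean of wells with a partly effective reference agonist dose plus 3 SD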;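 note: isoproterenol raises cAMP through native beta-adrenoceptor Gs so signal bypasses D1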
Of the large screens only hits and unclear results are named; the others gave an inactive call (follow-up assays come after a bar, where shown). This is one part of a sample in which hits are shown more often than they occur.

COc1ccc(CCn2c(C)cc3c(c2=O)C(c2ccc4c(c2)OCO4)C(C#N)=C(N)O3)cc1OC (centres undefined)	DAT uptake mod 2.59, D1 mod 10.8 | D1 PAM confirm 14224 | D1 ag no DA inactive | Isoprot counter 3352
Oc1ccc(N2CCN(c3ncnc4sc5c(c34)CCC5)CC2)cc1	none
COc1ccc(-c2nnc(SCC(=O)N3CCCCC3)o2)cc1OC	none
CCCCCCSc1nc2c(c(=O)[nH]c(=O)n2C)n1C	none
CC[n+]1c(C=C2C=C(C)CC(C)(C)C2)oc2ccccc21	none (no result: DAT uptake mod, D1 mod)
CCOC(=O)c1cc2c(=O)n3ccccc3nc2n(CCOC)c1=NC(=O)c1ccncc1	none (no result: BAP1 inh)
CCN(CC)C(=O)c1csc(Nc2ccc(C)cc2)n1	none
CC(C#N)Sc1ncnc2sc3c(c12)CCC3 (centres undefined)	D1 mod 6.3 | D1 PAM confirm 21012 | D1 ag no DA inactive | Isoprot counter 4668
CCCCCn1c2ccccc2c2nc3ccccc3nc21	none (no result: DAT uptake mod, D1 mod)
COc1ccc(C=Nc2cccc(-c3cnc[nH]3)c2)cc1	none (no result: DAT uptake mod, D1 mod)
CCCC1(c2ccccc2)NC(=O)N(CC(=O)c2[nH]c(C)c(C(=O)OCC)c2C)C1=O (centres undefined)	D1 mod 7 | D1 PAM confirm 8616 | D1 ag no DA inactive | Isoprot counter 3200
CCCN1Cc2cccc(C(=O)NCc3cccs3)c2C1=O	D1 mod 18.2 | D1 PAM confirm 24472 | D1 ag no DA inactive | Isoprot counter 5056
COC(=O)c1nc(N)sc1-c1ccccc1	D1 mod 11.5 | D1 PAM confirm 21800 | D1 ag no DA inactive | Isoprot counter 3496
CCn1cc(C(=O)OCC(=O)NCc2ccc3c(c2)OCO3)c(=O)c2ccc(C)nc21	D1 mod 2.72 | D1 PAM confirm 8368 | D1 ag no DA inactive | Isoprot counter 3148
c1ccc(-c2nc[nH]c2-c2ccccc2)cc1	D1 mod 4.9 | D1 PAM confirm 13428 | D1 ag no DA inactive | Isoprot counter inactive
CCOc1ccc(Nc2nc(C)c([N+](=O)[O-])c(Nc3ccccc3)n2)cc1	none (no result: DAT uptake mod, D1 mod)
CCN(CC)S(=O)(=O)c1cc(C(=O)Nc2nnc(-c3ccccc3)s2)ccc1C	none (no result: DAT uptake mod, D1 mod)
Cc1ccc(N2C(=O)c3cccc(Cl)c3C2=O)cc1	none (no result: DAT uptake mod, D1 mod)
CCOC(=O)c1cccc2c1-c1ccccc1/C2=N/O	none
OC[C@H]1O[C@@H](n2cnc3c(Nc4ccccc4)ncnc32)C(O)[C@H]1O (some centres undefined)	none (no result: DAT uptake mod, D1 mod)
O=C(O)C1CCN(S(=O)(=O)c2ccccc2[N+](=O)[O-])CC1	none (no result: DAT uptake mod, D1 mod)
O=S(=O)(c1cccc(-c2nc3n(n2)Cc2ccccc2-3)c1)N1CCCC1	D1 mod 4.87 | D1 PAM confirm 7316 | D1 ag no DA inactive | Isoprot counter 3824
O=[N+]([O-])c1cc(Cl)ccc1NCCCNS(=O)(=O)c1ccc(Cl)cc1	none (no result: DAT uptake mod, D1 mod)
CCCCn1c(SCC(N)=O)nc2c1c(=O)[nH]c(=O)n2C	none (no result: DAT uptake mod, D1 mod)
Cc1cc2c(cc1Cl)N1CCS(=O)(=O)N=C1S2	none (no result: DAT uptake mod, D1 mod)
Cc1noc(C)c1CSc1nnc2n(-c3ccccc3)c(=O)c3ccccc3n12	none (no result: DAT uptake mod)
COc1ccc(CCn2c(N)cc(=O)[nH]c2=S)cc1OC	D1 mod 11 | D1 PAM confirm 16604 | D1 ag no DA inactive | Isoprot counter 4956
O=C(O)c1nsnc1NCCO	none (no result: DAT uptake mod, D1 mod)
Cc1nc(COC(=O)c2c(C)nn(-c3ccccc3)c2C)cs1	D1 mod 6.9 | D1 PAM confirm 8048 | D1 ag no DA inactive | Isoprot counter 3456
COc1ccc(-c2cc(C(=O)N3CCc4ccccc4C3)no2)cc1OC	D1 mod 4.6 | D1 PAM confirm 10752 | D1 ag no DA inactive | Isoprot counter 3948
Cc1ccc(NC(=O)c2cccc(OCc3c(C)noc3C)c2)c(C)c1	D1 mod 4.58 | D1 PAM confirm inactive | D1 ag no DA inactive | Isoprot counter inactive
CCOC(=O)C(CC)Sc1nc2c(c(=O)[nH]c(=O)n2C)n1CCc1ccccc1 (centres undefined)	none
Cc1cc(OCC(=O)Nc2sc3c(c2C(N)=O)CCC(C)C3)ccc1Cl (centres undefined)	none (no result: DAT uptake mod, D1 mod)
CC1=C(C(=O)Nc2ccccc2)C(c2ccc(C(F)(F)F)cc2)NC(=S)N1 (centres undefined)	none (no result: DAT uptake mod, D1 mod)
NC(=O)c1ccccc1NC(=O)C(F)(F)F	none (no result: DAT uptake mod, D1 mod)
COc1cccc(C(=O)Nc2nc(-c3ccc(Cl)cc3)cs2)c1	none (no result: DAT uptake mod, D1 mod)
CCOc1cc(CN2CCCCC2)ccc1OC	none
Cc1nnc(SCC(=O)Nc2sc3c(c2C#N)CCCCC3)n1N	none (no result: BAP1 inh, D1 mod)
O=C(Nc1nc(-c2ccccn2)cs1)c1ccccc1Oc1ccccc1	none (no result: DAT uptake mod, D1 mod)
OC[C@H]1O[C@@H](n2cnc3c(Nc4ccccc4)ncnc32)[C@H](O)[C@@H]1O	D1 mod 6.58 | D1 PAM confirm 7048 | Isoprot counter 6212
CCOC(=O)N1CCN(Cc2nc(N)nc(Nc3ccc(Oc4ccccc4)cc3)n2)CC1	D1 mod 3.5 | D1 PAM confirm 12388 | D1 ag no DA inactive | Isoprot counter 3732
CC(C)Sc1nc2c(c(=O)n1-c1ccc(F)cc1)SCC2	D1 mod 10.7 | D1 PAM confirm 23632 | D1 ag no DA inactive | Isoprot counter 4124
CC(C)(C)c1ccc(OCC(=O)Nc2ccc(Cl)cn2)cc1	none (no result: DAT uptake mod, D1 mod)
O=C(Nc1ccc2oc(-c3ccc4ccccc4c3)nc2c1)c1ccc(Cl)c([N+](=O)[O-])c1	none (no result: DAT uptake mod, D1 mod)
CC(C)Cc1nc(NCCN2CCOCC2)c(C#N)c2c1COC(C)(C)C2	none (no result: D1 mod)
Cc1sc(NC(=O)CSc2nnc(COc3ccccc3)n2C)c(C#N)c1C	D1 mod 6.8 | D1 PAM confirm inactive | D1 ag no DA inactive | Isoprot counter inactive
C/C(Cl)=C/Cn1c(SC(C)C)nc2c1c(=O)[nH]c(=O)n2C	D1 mod 32 | D1 PAM confirm 17228 | D1 ag no DA inactive | Isoprot counter 8272
COCCCNc1c2c3c(cccc3[nH]c1=O)C(=O)c1ccccc1-2	D1 mod 3 (no result: BAP1 inh) | D1 PAM confirm 8772 | D1 ag no DA inactive | Isoprot counter inactive
Cc1nn(CCC(=O)O)c2nc(-c3cccnc3)cc(C(F)(F)F)c12	D1 mod 5.4 (not shown: BAP1 inh) | D1 PAM confirm 8896 | Isoprot counter inactive
CN1C(=O)N(c2cccc3ccccc23)C(C)(O)CC1(C)C (centres undefined)	none (no result: DAT uptake mod, D1 mod)
Cc1cccc(NC2=NC3(CCCCC3)N=C(N)N2)c1C	none
COc1ccc(CNc2ccc(-c3ccc(OC)cc3)nn2)cc1	none (no result: D1 mod)
CCOc1ccccc1C1C(C#N)=C(N)SC(N)=C1C#N	none (no result: DAT uptake mod)
O=c1c(-c2ccc(Br)cc2)coc2c(CN3CCOCC3)c(O)ccc12	none (not shown: BAP1 inh)
CCN(CC)c1ncnc2scc(C3COc4ccccc4O3)c12 (centres undefined)	none (no result: BAP1 inh, D1 mod)
COc1ccc(OC)c2sc(NC(=O)C3CC3)nc12	D1 mod 3.94 | D1 PAM confirm 10100 | Isoprot counter inactive
CCOC(=O)C1=C(C)Nc2nnnn2C1c1ccc(OC(=O)c2ccccc2)cc1 (centres undefined)	none (no result: DAT uptake mod, D1 mod)
CCOc1cc(C2Nc3cc(C)c(C)cc3NC3=C2C(=O)CC(C)(C)C3)cc(Br)c1OC (centres undefined)	none (no result: DAT uptake mod, D1 mod)
COc1ccc(CCNC(=O)c2cnn3cccnc23)cc1OC	D1 mod 13 | D1 PAM confirm 14608 | D1 ag no DA inactive | Isoprot counter 4912

Screening results (PubChem BioAssay)
